PubChem BioAssay AID720690 (Broad Institute, 2013)
Entries with a potency or affinity are not part of this list. Values without a mark were called inactive.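 How the source made its calls: active means every repeat run showing a signal drop whose fitted half-maximal concentration is at most twice the top tested concentration; inconclusive means repeat runs disagree, or flat partial drop, or poor fit; inactive means the rest.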

Test: general mammalian cell viability loss – activator set, cherry-pick, cytotoxicity control for miR-122 modulator project, dose response (AID 720690);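 further: 0% = neutral control wells and -100% = MG132 cytotoxic control wells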
Details: HEK293T viability, CellTiter-Glo luminescence, 48 h; series mostly up to 26 µM; activity change, negative = cytotoxicity: at the top concentration

SMILES | activity change, negative = cytotoxicity
Cc1ccc(C(=O)n2nc(-c3ccccc3)nc2NCc2ccco2)cc1 | 12.1%
CNC(=O)C[C@@H]1CC[C@@H]2[C@@H](COc3ccc(NC(=O)Nc4ccc(F)c(F)c4)cc3C(=O)N2C)O1 | 15.3%
CCCNC(=O)C[C@H]1CC[C@@H]2[C@H](COc3ccc(NC(=O)c4cc(F)cc(F)c4)cc3C(=O)N2C)O1 | -1.48%
COc1ccc(CNC(=O)C[C@H]2CC[C@H]3[C@H](COc4ccc(NC(=O)C(C)C)cc4C(=O)N3C)O2)cc1 | -5.37%
COc1cccc(NC(=O)N2[C@H](CO)[C@@H](c3ccccc3)[C@H]2CNCC(C)C)c1 | -36.4%
COCC(=O)N(C)C[C@H]1Oc2cc(C#Cc3cccnc3)ccc2S(=O)(=O)N([C@@H](C)CO)C[C@@H]1C | -22.5%
CN1C[C@H]2[C@@H](c3ccccc31)[C@@H](CO)N2C(=O)C1CCOCC1 | 3.96%
CN1C(=O)c2cc(NC(=O)Cc3ccccc3)ccc2OC[C@H]2O[C@@H](CC(=O)NC3CCC3)CC[C@@H]21 | 1.07%
CN1C(=O)c2cc(NC(=O)c3cccs3)ccc2OC[C@@H]2O[C@@H](CC(=O)N3CCOCC3)CC[C@H]21 | 4.42% [at 23.5 µM]
CCCCC(=O)OCC(=O)c1[nH]c(C)c(C(=O)OCC)c1C | -3.31%
COC(=O)C[C@H]1CC[C@H]2[C@H](COc3ccc(NC(=O)c4cscn4)cc3C(=O)N2C)O1 | -12.2%
COc1ccc(CN2CCN(Cc3cccn3-c3ncccn3)CC2CCO)c(C)c1C (centres undefined) | 5.96%
C[C@@H]1CN([C@@H](C)CO)S(=O)(=O)c2ccc(/C=C/c3ccccc3)cc2O[C@@H]1CN(C)C(=O)c1cccnc1 | -12.1%
Cc1cc(C)c2c(c1)/C(=C/C(=O)c1ccc(Br)s1)C(=O)N2 | 4.2%
CN1C(=O)c2cc(NC(=O)c3ccc(F)cc3)ccc2OC[C@@H]2O[C@@H](CC(=O)O)CC[C@@H]21 | 11%
CNC(=O)C[C@H]1CC[C@@H]2[C@H](COc3ccc(NC(=O)Nc4ccccc4)cc3C(=O)N2C)O1 | 3.51%
COC(=O)C[C@H]1CC[C@@H]2[C@H](COc3ccc(NC(=O)c4cccs4)cc3C(=O)N2C)O1 | -2.48%
CCCNC(=O)N1[C@H](CNC(C)=O)[C@H](c2ccc(C3=CCCC3)cc2)[C@@H]1CO | 0.113%
C[C@@H]1CN([C@@H](C)CO)S(=O)(=O)c2ccc(C#CC3(O)CCCC3)cc2O[C@@H]1CN(C)C(=O)c1cccnc1 | -6.13%
CCNC(=O)Nc1ccc2c(c1)C(=O)N(C)[C@H]1CC[C@H](CC(=O)NCCOC)O[C@@H]1CO2 | -2.1%

SMILES | activity change, negative = cytotoxicity
CNC(=O)C[C@H]1CC[C@@H]2[C@@H](COc3ccc(NC(=O)C(C)C)cc3C(=O)N2C)O1 | -10.1% [at 23.5 µM]
Cc1cc2n(n1)C(c1cn(-c3ccccc3)nc1C)Nc1c(C)cccc1-2 (centres undefined) | -3.5%
CC1CCN(CCc2nc3cc(NC(=O)Nc4ccccc4)ccc3n2C)CC1 | 5.4%
CN1C(=O)c2cc(NC(=O)c3cccc(F)c3)ccc2OC[C@@H]2O[C@@H](CC(=O)O)CC[C@@H]21 | -6.33% [at 23.5 µM]
CNc1nc(NCC2CCCCC2)c2sccc2n1 | -0.267%
CCS(=O)(=O)Nc1ccc2c(c1)C(=O)N(C)C[C@@H](OC)[C@H](C)CN(CC1CCCC1)[C@H](C)CO2 | -3.76%
CC(C)(C)c1cc(NCCCn2ccnc2)n2ncc(-c3ccc(Cl)cc3)c2n1 | 2.97%
CN(C[C@H]1N[C@@H](CO)[C@H]1c1ccc(-c2ccccc2)cc1)C(=O)C1CCC1 | -13.6%
C[C@H](CO)N1C[C@H](C)[C@H](CN(C)CC2CCCCC2)OCCCC[C@H](C)Oc2ccc(NC(=O)Nc3cccc4ccccc34)cc2C1=O | -26% [at 12 µM]
CCCNC(=O)Nc1ccc2c(c1)C(=O)N(C)[C@H]1CC[C@H](CC(=O)NC3CCC3)O[C@H]1CO2 | -0.002%
C[C@@H]1CN([C@H](C)CO)S(=O)(=O)c2ccc(C#CC3(O)CCCC3)cc2O[C@@H]1CN(C)C(=O)c1cccnc1 | -4.02%
Cc1cc(NS(=O)(=O)c2ccc(NC(=O)C(CC(C)C)N3C(=O)c4ccccc4C3=O)cc2)nc(C)n1 (centres undefined) | 2.02%
COCC(=O)N1[C@@H](CO)[C@@H]2c3ccccc3N(C(=O)c3cccnc3)C[C@@H]21 | -15.7%
CO[C@H]1CN(C)C(=O)c2ccc(NC(C)=O)cc2OC[C@@H](C)N(C(=O)CC2CC2)C[C@H]1C | -2.04%
C/C=C/c1ccc([C@@H]2[C@@H](CO)N[C@@H]2CN(CC(C)C)C(=O)c2ccccn2)cc1 | -19.5%
CO[C@@H]1CN(C)C(=O)c2ccc(NS(=O)(=O)c3cccc(F)c3)cc2OC[C@@H](C)NC[C@H]1C | -2.14%
COc1cccc(COc2cc3ccccc3nc2C)c1 | -37.7%
CC#CCCCC(=O)Nc1ccccc1C(=O)O | 4.16%
CCOc1ccc(CCNC(=O)C2CCN(S(=O)(=O)N3CCC(C)CC3)CC2)cc1OCC | 23%
